Screens: PubChem, several laboratories
IEC-6 tox = IEC-6 cytotoxicity, counter-screen for KLF5 inhibitors | luminescence viability | inhibition, % at 5 µM | 290,000 compounds, 0.78% hits; in the data active = inhibition above about 22%
APP transl inh = APP translation inhibition. inhibition, % at 2 µM. 190,000 compounds, 0.82% hits. AID 1285. SH-SY5Y APP 5'UTR-luciferase reporter, luminescence;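 active = inhibition above a set limit, derived from the sample mean plus 3 SD, cut at about 45% in these data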
Ba/F3 V617F tox = lowers viability of Ba/F3 cells expressing EpoR and JAK2V617F. ATP luminescence. inhibition, % at 5.6 µM. 220,000 compounds, 1.1% hits;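 active = inhibition above the campaign mean plus 3 SD over all tested compounds, cut at about 24% in these data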;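 note: cytokine-independent growth of Ba/F3 cells driven by EpoR plus mutant JAK2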
BaF3 parental = reduces parental Ba/F3 cell viability, JAK2V617F counter-screen; AID 1486; CellTiter-Glo ATP luminescence; inhibition, % at 5.6 µM; 220,000 compounds, 1.1% hits;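 active = inhibition above a per-campaign cutoff, the mean inhibition of all tested compounds plus 3 SD, cut at about 27% in these data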
KLF5 inh = suppresses KLF5 promoter-driven expression. DLD-1 KLF5 promoter-luciferase reporter, luminescence. AID 1700. 290,000 compounds, 0.23% hits. inhibition, % at 5 µM;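 active = inhibition above a per-plate limit of that plate's mean compound inhibition plus 3 SD, cut at about 60% in these data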;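 note: higher means less KLF5 promoter-driven luciferase light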
Each line names hits and unclear results; the compound was inactive in the other large screens. This is a sample that favours compounds with a hit; in the whole collection about 1.9% have one here.

COc1ccc2cc(C#N)c(SCC(=O)N3CC(=O)Nc4ccccc43)nc2c1	none (no result: APP transl inh)
CCCCCNc1nc2sc3c(c2c(=O)n1-c1cccc(Cl)c1)CCN(C)C3	Ba/F3 V617F tox 76, BaF3 parental 68 (no result: APP transl inh)
O=S(=O)(NCC1CCCO1)c1ccccc1F (stereo not given)	none (no result: APP transl inh, Ba/F3 V617F tox, BaF3 parental)
O=C(C/C=N/OCc1ccc(Cl)cc1)c1cnc(-c2ccccc2)s1	none
CCOC(=O)c1sc(N)c(C(=O)OC)c1C	BaF3 parental 90
CCn1c2c(c(=N)c3c1CCC3)CCC2	BaF3 parental 28
NC1=NC2(CCCC2)n2c(nc3ccccc32)N1	none
CCCCNc1nc2sc3c(c2c(=O)n1-c1cccc(Cl)c1)CCN(C)C3	Ba/F3 V617F tox 80, BaF3 parental 68 (no result: APP transl inh)
CCOC(=O)C1CCCN(Cc2cc(=O)oc3cc(C)c(C)cc23)C1 (stereo not given)	BaF3 parental 82
CC(C)(C)c1ccccc1NC(=S)NC1CCCC1	none (no result: APP transl inh, Ba/F3 V617F tox, BaF3 parental)
CCC(=O)Nc1cccc(NC(=O)c2ccc(C)cc2Cl)c1	none
CC(C)(C)C1COc2ccccc2N1C(=O)c1cccc(Cl)c1 (stereo not given)	none (no result: APP transl inh, Ba/F3 V617F tox, BaF3 parental)
CCc1ccc(/C=C2\SC(=S)N(CCC(=O)NC3=NCCS3)C2=O)cc1	APP transl inh 53
Cc1ccc(Sc2cc(NCCCO)c([N+](=O)[O-])c3nonc23)cc1	none (no result: APP transl inh)
NC(=O)NC(CC(=O)OCC(=O)NC(=O)NCc1ccco1)c1ccc(Cl)cc1 (stereo not given)	APP transl inh 55
CCCCCNC1=CC(=O)CC(c2ccccc2)C1 (stereo not given)	none
CCOc1ccc(OCc2cccc(C(=O)N3CCOCC3)c2)cc1	APP transl inh 48
Cc1c(Cc2ccccc2)sc(/N=C/c2ccc3ccccc3c2)c1C(N)=O	APP transl inh 53.4
CC(C)(C)c1ccccc1NC(=S)NC1CCCCC1	BaF3 parental 40.3
CCOc1ccc2nc(N/C(N)=N/C(=S)Nc3ccc(C)c(C)c3)nc(C)c2c1	none
CCC(Sc1nc(C)cc(C)n1)C(=O)Nc1nccs1 (stereo not given)	none (no result: APP transl inh, Ba/F3 V617F tox, BaF3 parental)
O=C(Cc1ccccc1)NN1C(=O)c2ccccc2C1=O	none
Cc1nc(NC(=O)c2ccccc2)sc1-c1csc(NCc2ccccc2)n1	none (no result: APP transl inh)
Clc1ccc(-c2c[n+]3c(n2-c2ccccc2)SCC3)cc1	Ba/F3 V617F tox 67, BaF3 parental 88
CCN1CCc2c(sc(N)c2C#N)C1	APP transl inh 66
C=CC[N+](C)(C)C/C(Cl)=C(\Cl)c1ccccc1	Ba/F3 V617F tox 26, BaF3 parental 27
S=C(NCc1ccccc1)NC1CCSc2ccccc21 (stereo not given)	none (no result: APP transl inh, Ba/F3 V617F tox, BaF3 parental)
COC(=O)Cn1c(O)c(N=NC(=O)CNC(=O)c2ccncc2)c2ccccc21	none (no result: APP transl inh, Ba/F3 V617F tox, BaF3 parental)
COCCN(Cc1cc2cc(C)ccc2n2nnnc12)C(=S)Nc1cccc(C)c1	none
COc1ccc(N(CC(=O)Nc2ccc(C)cc2C)S(=O)(=O)c2c(C)n[nH]c2C)cc1	none (no result: APP transl inh, Ba/F3 V617F tox, BaF3 parental)
Cc1ccc(CNCC(O)(c2ccccc2)c2ccccc2)cc1	none (no result: APP transl inh, Ba/F3 V617F tox, BaF3 parental)
COc1ccc(NC(=O)C2Cc3cccc(OC)c3O/C2=N\O)cc1 (stereo not given)	none (no result: APP transl inh, Ba/F3 V617F tox, BaF3 parental)
C[N+]1=C(/C=C/Nc2ccccc2Cl)C(C)(C)c2ccccc21	Ba/F3 V617F tox 59, BaF3 parental 63
Cc1cc(N2CCN(Cc3cn(C)nc3-c3ccccc3F)CC2)cc(C)n1	IEC-6 tox 28, APP transl inh 81
N=c1c2c(n(Cc3ccc(F)cc3)c3c1CCC3)CCC2	Ba/F3 V617F tox 49, BaF3 parental 65
CCn1ccnc1CNC(=O)c1ccc(OC2CCN(C(=O)COC)CC2)cc1	none (no result: APP transl inh, Ba/F3 V617F tox, BaF3 parental)
NC1=NC2(CCCCC2)N(c2cccc(Cl)c2)C(N)=N1	Ba/F3 V617F tox 68, BaF3 parental 70
CSC(=S)NCc1cccnc1	none
CC1Cc2ccccc2N1C(=O)C1CC(=O)N(c2ccccc2)C1 (stereo not given)	none (no result: APP transl inh, Ba/F3 V617F tox, BaF3 parental)
CCC1(C)N=C(N)Nc2nc3cc(C)c(C)cc3n21 (stereo not given)	Ba/F3 V617F tox 73.1, BaF3 parental 84.9 (no result: APP transl inh)
CC(C)C(=O)Nc1ccc2c(c1)nc(CCN1CCN(c3ccccn3)CC1)n2C	none (no result: APP transl inh, Ba/F3 V617F tox, BaF3 parental)
N=c1ccn(Cc2cccc(Cl)c2)cc1	Ba/F3 V617F tox 88, BaF3 parental 66
COc1ccc(/C=C2\SC(=S)N(CCC(=O)Nc3ccc(C(=O)O)cc3)C2=O)cc1	none (no result: APP transl inh, Ba/F3 V617F tox, BaF3 parental)
Nn1c(Nc2ccccc2)nc2sc3c(c2c1=O)CCC3	IEC-6 tox 22
CC(OC(=O)C1=NNC(=O)CC1)C(=O)Nc1ncc(Cl)cc1Cl (stereo not given)	BaF3 parental 81
CC(=O)N1CCN(c2ccc(NC(=O)c3ccc4c(c3)OCO4)cc2)CC1	none
CCOC(=O)c1c(N)sc(C(=O)OC)c1C	none
Cc1cc(C)nc(SCc2ccc(C(=O)N/N=C/c3cccc(O)c3O)cc2)n1	APP transl inh 61.9
C[n+]1c2n(c3ccccc31)N=C(c1cc(C(C)(C)C)c(O)c(C(C)(C)C)c1)CS2	Ba/F3 V617F tox 99, BaF3 parental 79
Cc1cccc2cc(-c3ccccc3)c(-c3ccccc3)c[n+]12	Ba/F3 V617F tox 90, BaF3 parental 72
CCCCn1c2c(c(=N)c3c1CCC3)CCC2	Ba/F3 V617F tox 73, BaF3 parental 63
O=C(Cc1ccc(NC2=NC3CS(=O)(=O)CC3S2)cc1)N1CCN(c2ccc(F)cc2)CC1 (stereo not given)	none (no result: APP transl inh, Ba/F3 V617F tox, BaF3 parental)
Cc1ccc(O)c(/C=N/NC(=O)C2=NNC(c3ccccc3)(c3ccccc3)C2)c1	APP transl inh 78
Cc1ccc(S(=O)(=O)ON2C(=O)c3ccccc3C2=O)c(C)c1	APP transl inh 56
Clc1cccc(Nc2ncnc3ccc(Br)cc23)c1	IEC-6 tox 30
CSc1ccccc1NC(=O)CO/N=C(\C)c1cc2ccccc2o1	IEC-6 tox 36.5
CCN(Cc1cnn(C)c1)C(=O)CC1C(=O)NCCN1Cc1cccc(OC)c1OC (stereo not given)	none
CCCCCCOc1ccc(/C(N)=N/O)cc1	Ba/F3 V617F tox 27, BaF3 parental 37
COP(=O)(OC)c1nc(-c2cccc3ccccc23)oc1N1CCOCC1	BaF3 parental 28
N#CCCn1c(SCC(=O)Nc2ccc(N3CCOCC3)cc2)nc2ccccc21	none
CC(Oc1ccc(F)cc1Br)c1nc2ccccc2c(=O)[nH]1 (stereo not given)	none (no result: APP transl inh, Ba/F3 V617F tox, BaF3 parental)
COC(=O)c1[nH]c2cc(OC)c(OC)cc2c1/C=N/Nc1ccccc1	none (no result: APP transl inh, Ba/F3 V617F tox, BaF3 parental)
O=C(NCc1ccco1)/C(=C/c1ccc(F)cc1)NC(=O)c1ccccc1	none (no result: APP transl inh, Ba/F3 V617F tox, BaF3 parental)
Cc1ccc(NCCc2ccc(C)nc2)cc1	APP transl inh 53.4
Nc1nc(N)c2c(ccc3nccc32)[nH]1	IEC-6 tox 71, Ba/F3 V617F tox 94, BaF3 parental 102 (no result: APP transl inh)
C[C@H](NC(=O)C1CCN(S(=O)(=O)c2ccccc2)CC1)C(=O)NCc1ccc(F)cc1	none (no result: APP transl inh, Ba/F3 V617F tox, BaF3 parental)
CCc1nc2sc3c(c2c(=O)n1N)CCC3	none
